Experimental data reported in PubChem BioAssay (NCI).
About 83,000 compounds went through this panel and 20% of them were active in at least one assay; those are over-represented in the sample as a whole.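 Assay: single dose, 48 h. Readout: percent growth (0 = no net growth; negative = cell death). Active: <10.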 Calls of active or inactive are those of the source.

What was measured:
Assay in all cases: NCI-60 one-dose screen, 48 h (100 = growth as untreated, 0 = no growth, -100 = all killed)
Conditions in all cases: 10 µM
HCT-15 colon = system: HCT-15 colon
HT29 colon = system: HT29 colon
SNB-75 CNS = system: SNB-75 CNS
SNB-19 CNS = system: SNB-19 CNS
U251 CNS = system: U251 CNS
PC-3 prostate = system: PC-3 prostate
SK-MEL-5 melanoma = system: SK-MEL-5 melanoma
LOX IMVI melanoma = system: LOX IMVI melanoma
SK-MEL-28 melanoma = system: SK-MEL-28 melanoma
SK-MEL-2 melanoma = system: SK-MEL-2 melanoma
EKVX NSCLC = system: EKVX NSCLC
SN12C renal = system: SN12C renal
UO-31 renal = system: UO-31 renal
TK-10 renal = system: TK-10 renal
ACHN renal = system: ACHN renal
CAKI-1 renal = system: CAKI-1 renal
A498 renal = system: A498 renal
CCRF-CEM leukemia = system: CCRF-CEM leukemia
MOLT-4 leukemia = system: MOLT-4 leukemia
UACC-62 melanoma = system: UACC-62 melanoma

Measured: growth

OCC1OC2C(NC(=S)N2c2ccccc2)C(O)C1O (stereo not drawn)
inactive: HCT-15 colon 99.2% | HT29 colon 101% | SNB-75 CNS 99.6% | SNB-19 CNS 91.9% | U251 CNS 97.5% | PC-3 prostate 96% | SK-MEL-5 melanoma 98.5% | LOX IMVI melanoma 100% | SK-MEL-28 melanoma 105% | SK-MEL-2 melanoma 111% | EKVX NSCLC 101% | SN12C renal 91.1% | UO-31 renal 101% | TK-10 renal 109% | ACHN renal 103% | CAKI-1 renal 91.4% | A498 renal 95.1% | CCRF-CEM leukemia 93.6% | MOLT-4 leukemia 107%

O=C1Cc2cc(CCN3CCN(c4nsc5ccccc45)CC3)c(Cl)cc2N1
active: CCRF-CEM leukemia 9.84%
inactive: HCT-15 colon 85.1% | HT29 colon 90.1% | SNB-75 CNS 78.8% | SNB-19 CNS 94.1% | U251 CNS 94.7% | PC-3 prostate 72.3% | SK-MEL-5 melanoma 92% | UACC-62 melanoma 84.8% | LOX IMVI melanoma 96.8% | SK-MEL-28 melanoma 90.3% | EKVX NSCLC 88.1% | SN12C renal 91% | UO-31 renal 58.8% | ACHN renal 95.6% | CAKI-1 renal 86.6% | A498 renal 64.1% | MOLT-4 leukemia 81.8%

COc1ccc(C(=O)CC(CC(=O)c2ccc(OC)cc2)c2c(C)nn(-c3ccccc3)c2Cl)cc1
inactive: HCT-15 colon 100% | HT29 colon 87% | SNB-75 CNS 91.3% | SNB-19 CNS 93.3% | U251 CNS 102% | PC-3 prostate 85.6% | SK-MEL-5 melanoma 90.2% | LOX IMVI melanoma 83.3% | SK-MEL-28 melanoma 105% | SK-MEL-2 melanoma 94.3% | EKVX NSCLC 102% | SN12C renal 93.3% | UO-31 renal 72.8% | TK-10 renal 103% | ACHN renal 90.8% | A498 renal 80.8%

O=C(Nc1ccc(F)cc1)c1cc2ccccc2cc1O
inactive: HCT-15 colon 76% | HT29 colon 95.8% | SNB-75 CNS 91.8% | SNB-19 CNS 83.3% | U251 CNS 79.6% | PC-3 prostate 42.9% | SK-MEL-5 melanoma 65.7% | LOX IMVI melanoma 76% | SK-MEL-28 melanoma 88.7% | SK-MEL-2 melanoma 84.7% | EKVX NSCLC 87.2% | SN12C renal 79.1% | UO-31 renal 63.9% | TK-10 renal 141% | ACHN renal 80.8% | A498 renal 69.2% | CCRF-CEM leukemia 71.6% | MOLT-4 leukemia 46.9%

CO[C@H]1CC(O[C@@H]2/C(C)=C/C[C@@H]3C[C@@H](C[C@]4(C=C[C@H](C)[C@@H](C5CCCCC5)O4)O3)OC(=O)[C@@H]3C=C(C)[C@@H](O)[C@H]4OC/C(=C\C=C\[C@@H]2C)[C@]43O)O[C@@H](C)C1O[C@H]1C[C@H](OC)[C@@H](O)[C@H](C)O1 (stereo partly drawn)
active: HCT-15 colon -79.2% | HT29 colon -71.9% | SNB-75 CNS -66.8% | SNB-19 CNS -5.35% | U251 CNS -91.2% | PC-3 prostate -59.6% | SK-MEL-5 melanoma -97.8% | UACC-62 melanoma -78.1% | LOX IMVI melanoma -97.3% | SK-MEL-28 melanoma -64.6% | EKVX NSCLC -94.3% | SN12C renal -79.1% | UO-31 renal -98.4% | ACHN renal -100% | CAKI-1 renal -94.6% | A498 renal -80.3% | CCRF-CEM leukemia -44.1% | MOLT-4 leukemia -58.2%

C[N+]1(CCCCC[N+]2(C)CCCC2)CCCC1
inactive: HCT-15 colon 103% | HT29 colon 102% | SNB-75 CNS 110% | SNB-19 CNS 96.8% | U251 CNS 108% | PC-3 prostate 86.3% | SK-MEL-5 melanoma 103% | UACC-62 melanoma 102% | LOX IMVI melanoma 105% | SK-MEL-28 melanoma 105% | SN12C renal 62.4% | UO-31 renal 78.5% | TK-10 renal 108% | ACHN renal 97.2% | CAKI-1 renal 78.6% | A498 renal 108% | CCRF-CEM leukemia 67.5% | MOLT-4 leukemia 91%

COc1ccc(C2CC(c3cccs3)=NN2c2ccc(S(N)(=O)=O)cc2)cc1 (stereo not drawn)
inactive: HCT-15 colon 84.3% | HT29 colon 86.8% | SNB-75 CNS 70.7% | SNB-19 CNS 77.4% | U251 CNS 78% | PC-3 prostate 49.9% | SK-MEL-5 melanoma 60.8% | UACC-62 melanoma 42.8% | LOX IMVI melanoma 102% | SK-MEL-28 melanoma 63.2% | SN12C renal 91.3% | TK-10 renal 108% | ACHN renal 90.2% | CAKI-1 renal 88.9% | A498 renal 78.5% | CCRF-CEM leukemia 76.3% | MOLT-4 leukemia 71.3%

Nc1cc(-c2ccncc2)c[nH]c1=O
inactive: HCT-15 colon 103% | HT29 colon 103% | SNB-75 CNS 76.6% | SNB-19 CNS 111% | U251 CNS 103% | PC-3 prostate 89.1% | SK-MEL-5 melanoma 106% | UACC-62 melanoma 109% | LOX IMVI melanoma 91.7% | SK-MEL-28 melanoma 105% | EKVX NSCLC 84.1% | SN12C renal 104% | UO-31 renal 82.5% | CAKI-1 renal 99.5% | A498 renal 73.3% | CCRF-CEM leukemia 113% | MOLT-4 leukemia 77.4%

Nc1nc(Cn2c(-c3nonc3N)nc3ccccc32)nc(N2CCCCC2)n1
inactive: HCT-15 colon 84.8% | HT29 colon 105% | SNB-75 CNS 76.4% | SNB-19 CNS 87% | U251 CNS 96.9% | PC-3 prostate 78% | SK-MEL-5 melanoma 83.2% | UACC-62 melanoma 84.3% | LOX IMVI melanoma 90% | SK-MEL-28 melanoma 95% | SN12C renal 98.2% | TK-10 renal 109% | ACHN renal 95.3% | CAKI-1 renal 85.8% | A498 renal 88.6% | CCRF-CEM leukemia 85.7% | MOLT-4 leukemia 83.2%
